# Reference: the supplement of paper PMC9135407
# Counter-ions that a name gives are not always drawn. Screen size: about 5,800 compounds; about 620 (11%) showed activity. What follows is part of a selection rich in actives, with near analogues and random picks from the rest. Values without a mark were called inactive.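 How the source made its calls: active = score above a cut-off or among the top three wells of a plate; in these data no inactive exceeds 0.85.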
# Tested on: primary human hepatic stellate cells (donor 1)
# Assay: scaled lipid accumulation score (0 = DMSO-like, 1 = nortriptyline-like); higher = stronger HSC inactivation (lipid re-accumulation), active = hit call of the paper
# Settings: 48 h
# [1] = library stock concentration: 3.33 mM
# [2] = library stock concentration: 10 mM
# [3] = library stock concentration: 80 uM
# [4] = library stock concentration: 400 uM
# [5] = library stock concentration: 2 mM
# [6] = library stock concentration: 1 mM
compound,measurement,setting,value
COc1ccc(CCN(C)CCCC(C#N)(c2ccc(OC)c(OC)c2)C(C)C)cc1OC (stereo not given) [Verapamyl hydrochloride],scaled lipid accumulation score,,0.545
COc1ccc(CCN(C)CCCC(C#N)(c2ccc(OC)c(OC)c2)C(C)C)cc1OC (stereo not given) [Verapamil HCl],scaled lipid accumulation score,[1],0.332
same,scaled lipid accumulation score,[2],0.536
COc1ccc(CCN(C)CCCC(C#N)(c2ccc(OC)c(OC)c2)C(C)C)cc1OC (stereo not given) [Verapamil hydrochloride],scaled lipid accumulation score,[2],0.587
COc1ccc(CCN(C)CCCC(C#N)(c2ccc(OC)c(OC)c2)C(C)C)cc1OC (stereo not given) [Verapamil],scaled lipid accumulation score,library stock concentration: 4.4 mM,0.416
O=C(O)Cc1c2ccccc2n2c1[nH]c(=O)c1ccccc12,scaled lipid accumulation score,[3],≤ -0.001
same,scaled lipid accumulation score,[4],≤ -0.001
same,scaled lipid accumulation score,[5],≤ -0.001
same,scaled lipid accumulation score,[2],≤ -0.001
CCCCC[C@H](O)/C=C/[C@H]1C(=O)C[C@H](O)[C@@H]1C/C=C\CCCC(=O)OC [Prostaglandin D2 methyl ester],scaled lipid accumulation score,[6],≤ 0
CNCc1cc(-c2ccccc2F)n(S(=O)(=O)c2cccnc2)c1,scaled lipid accumulation score,[1],0.046
same,scaled lipid accumulation score,[2],0.471
CC(C)=CCC/C(C)=C/CC/C(C)=C/CC[C@]1(C)CCc2c(C)c(O)c(C)c(C)c2O1 [.alpha.-Tocotrienol],scaled lipid accumulation score,[6],0.026
CCCc1c(OCC(O)COc2ccc3c(=O)cc(C(=O)O)oc3c2CCC)ccc(C(C)=O)c1O (stereo not given),scaled lipid accumulation score,[2],≤ -0.001
c1ccc2[nH]cnc2c1 [DRB (Benzimidazole)],scaled lipid accumulation score,library stock concentration: 15.7 mM,0.081
Clc1ccc(C2(c3ccc(-c4cn[nH]c4)cc3)CCNCC2)cc1 [listing 1 of 3 here],scaled lipid accumulation score,[5],0.95 (active)
same,scaled lipid accumulation score,[2],1.16 (active)
Clc1ccc(C2(c3ccc(-c4cn[nH]c4)cc3)CCNCC2)cc1 [listing 2 of 3 here],scaled lipid accumulation score,[3],0.375
same,scaled lipid accumulation score,[4],0.622
same,scaled lipid accumulation score,[2],0.425
Clc1ccc(C2(c3ccc(-c4cn[nH]c4)cc3)CCNCC2)cc1 [listing 3 of 3 here],scaled lipid accumulation score,[1],1.22 (active)
C[n+]1ccccc1C=NO [Pralidoxime mesylate],scaled lipid accumulation score,[2],0.016
O=C1C2CC3CC1CC(O)(C3)C2,scaled lipid accumulation score,[2],0.163
"N[C@H](C(=O)O)[C@H]1C[C@@H]1C(=O)O [(2S,1'S,2'S)-2-(carboxycyclopropyl)glycine]",scaled lipid accumulation score,[2],0.17
CCCC(=O)OCOC(=O)C1=C(C)NC(C)=C(C(=O)OC)C1c1cccc(Cl)c1Cl (stereo not given) [Clevidipine Butyrate],scaled lipid accumulation score,[1],≤ 0
same,scaled lipid accumulation score,[2],≤ 0
CCOC(=O)C1=C(C)NC(C)=C(C(=O)OC)C1c1cccc(Cl)c1Cl (stereo not given) [Felodipine] [listing 1 of 2 here],scaled lipid accumulation score,[2],0.931 (active)
CCOC(=O)C1=C(COCCN)NC(C)=C(C(=O)OC)C1c1ccccc1Cl.O=S(=O)(O)c1ccccc1 (stereo not given) [Amlodipine besylate],scaled lipid accumulation score,[2],1.02 (active)
CCOC(=O)C1=C(C)NC(C)=C(C(=O)OC)C1c1cccc(Cl)c1Cl (stereo not given) [Felodipine] [listing 2 of 2 here],scaled lipid accumulation score,,0.05
same,scaled lipid accumulation score,[1],≤ 0
same,scaled lipid accumulation score,library stock concentration: 5.2 mM,0.028
same,scaled lipid accumulation score,[2],≤ 0
CCO/C(O)=C1\C(COCCN)=NC(C)=C(C(=O)OC)C1c1ccccc1Cl (stereo not given),scaled lipid accumulation score,[2],1.38 (active)
CCOC(=O)C1=C(COCCN)NC(C)=C(C(=O)OC)C1c1ccccc1Cl (stereo not given) [Amlodipine besylate],scaled lipid accumulation score,library stock concentration: 3.5 mM,≤ 0
CCO/C(O)=C1\C(C)=NC(c2ccccc2)=C(C(=O)OCc2ccc([N+](=O)[O-])cc2)C1C#Cc1ccccc1 (stereo not given),scaled lipid accumulation score,[2],≤ 0
COC(=O)C1=C(C)NC(C)=C(C(=O)OCCSc2ccccc2)C1C (stereo not given),scaled lipid accumulation score,[2],0.111
same,scaled lipid accumulation score,library stock concentration: 13.8 mM,0.203
CCOC(=O)C1=C(COCCN)NC(C)=C(C(=O)OC)C1c1ccccc1Cl (stereo not given) [Amlodipine],scaled lipid accumulation score,[1],0.492
same,scaled lipid accumulation score,library stock concentration: 4.9 mM,≤ -0.006
same,scaled lipid accumulation score,[2],0.33
